According to PubChem BioAssay AID1159580 (chemical genetic matrix, 2015):
Out of some 5,500 compounds screened, about 2,000 (36%) were called active. Not shown: some 18% with an inconclusive outcome. Rule as the data show it: active = normalized growth mostly below about 0.91 (no sharp cut-off); inconclusive = no clear call, values can overlap the other calls; inactive = mostly above about 0.92. This is one part of the list.

Experiment: chemical genetic growth profiling, strain panel (AID 1159580);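 also: tested at 20 µM; growth read once vehicle control cultures reached saturation at 30 °C; 1 = growth at the plate median or of vehicle wells; lower values mean less growth of the strain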
Conditions: growth OD

Measured: normalized growth

Fc1ccc([C@@H]2CCNC[C@H]2COc2ccc3c(c2)OCO3)cc1
inactive: S. cerevisiae deletion strains, locus YJR075W, strain HOC1, active compounds read low 1.03 | S. cerevisiae deletion strains, locus YKL009W, strain mrt4, active compounds read low 1.03 | S. cerevisiae deletion strains, locus YKL068W, active compounds read low 1 | S. cerevisiae deletion strains, locus YKL085W, strain MDH1 (second series), active compounds read low 0.991 | S. cerevisiae deletion strains, locus YKL085W, strain MDH1, active compounds read low 0.991 | S. cerevisiae deletion strains, locus YKL160W, strain elf1, active compounds read low 0.99 | S. cerevisiae deletion strains, locus YKL190W, strain CNB1, active compounds read low 1.01 | S. cerevisiae deletion strains, locus YKR001C, strain vps1, active compounds read low 1.02 | S. cerevisiae deletion strains, locus YKR026C, strain gcn3, active compounds read low 1.01 | S. cerevisiae deletion strains, locus YKR091W, strain srl3, active compounds read low 0.999 | S. cerevisiae deletion strains, locus YLL001W, strain dnm1, active compounds read low 1 | S. cerevisiae deletion strains, locus YLL026W, active compounds read low 0.998 | S. cerevisiae deletion strains, locus YLL041C, strain sdh2, active compounds read low 1 | S. cerevisiae deletion strains, locus YLR027C, strain aat2, active compounds read low 1 | S. cerevisiae deletion strains, locus YLR039C, strain RIC1, active compounds read low 1.09 | S. cerevisiae deletion strains, locus YLR058C, strain SHM2, active compounds read low 1.01 | S. cerevisiae deletion strains, locus YLR102C, strain apc9, active compounds read low 1.02 | S. cerevisiae deletion strains, locus YLR113W, strain HOG1, active compounds read low 0.995 | S. cerevisiae deletion strains, locus YLR221C, strain rsa3, active compounds read low 1.01 | S. cerevisiae deletion strains, locus YLR258W, strain gsy2, active compounds read low 1.01 | S. cerevisiae deletion strains, locus YLR262C, strain YPT6 (second series), active compounds read low 1.08 | S. cerevisiae deletion strains, locus YLR262C, strain YPT6, active compounds read low 1.09 | S. cerevisiae deletion strains, locus YLR268W, strain sec22, active compounds read low 0.989 | S. cerevisiae deletion strains, locus YLR320W, strain mms22, active compounds read low 0.984 | S. cerevisiae deletion strains, locus YLR330W, strain CHS5, active compounds read low 1.01 | S. cerevisiae deletion strains, locus YLR342W, strain FKS1 (second series), active compounds read low 1.06 | S. cerevisiae deletion strains, locus YLR342W, strain FKS1, active compounds read low 0.996 | S. cerevisiae deletion strains, locus YLR357W, strain rsc2, active compounds read low 0.998 | S. cerevisiae deletion strains, locus YLR370C, strain arc18, active compounds read low 0.994 | S. cerevisiae deletion strains, locus YLR371W, strain rom2, active compounds read low 1.01 | S. cerevisiae deletion strains, locus YLR384C, strain iki3, active compounds read low 0.995 | S. cerevisiae deletion strains, locus YLR418C, strain cdc73, active compounds read low 1.01 | S. cerevisiae deletion strains, locus YML016C, strain PPZ1, active compounds read low 1.01 | S. cerevisiae deletion strains, locus YML032C, strain rad52, active compounds read low 1.02 | S. cerevisiae deletion strains, locus YML120C, strain ndi1, active compounds read low 0.991 | S. cerevisiae deletion strains, locus YML124C, strain tub3, active compounds read low 1 | S. cerevisiae deletion strains, locus YMR058W, strain fet3, active compounds read low 1 | S. cerevisiae deletion strains, locus YMR078C, strain ctf18, active compounds read low 1.01 | S. cerevisiae deletion strains, locus YMR125W, strain sto1, active compounds read low 0.999 | S. cerevisiae deletion strains, locus YMR129W, active compounds read low 0.995 | S. cerevisiae deletion strains, locus YMR205C, strain PFK2, active compounds read low 0.98 | S. cerevisiae deletion strains, locus YMR223W, strain ubp8, active compounds read low 1.03 | S. cerevisiae deletion strains, locus YMR231W, strain pep5, active compounds read low 1.01 | S. cerevisiae deletion strains, locus YMR263W, strain SAP30, active compounds read low 1 | S. cerevisiae deletion strains, locus YMR307W, strain GAS1, active compounds read low 1.13 | S. cerevisiae deletion strains, locus YNL067W, strain RPL9B, active compounds read low 0.994 | S. cerevisiae deletion strains, locus YNL071W, strain lat1, active compounds read low 1 | S. cerevisiae deletion strains, locus YNL128W, strain TEP1, active compounds read low 1.02 | S. cerevisiae deletion strains, locus YNL153C, strain GIM3, active compounds read low 0.979 | S. cerevisiae deletion strains, locus YNL183C, strain NPR1, active compounds read low 1.01 | S. cerevisiae deletion strains, locus YNL209W, strain ssb2, active compounds read low 1 | S. cerevisiae deletion strains, locus YNL233W, strain BNI4, active compounds read low 1 | S. cerevisiae deletion strains, locus YNL248C, strain rpa49, active compounds read low 1.02 | S. cerevisiae deletion strains, locus YNL250W, strain rad50, active compounds read low 1 | S. cerevisiae deletion strains, locus YNL271C, strain bni1, active compounds read low 1.02 | S. cerevisiae deletion strains, locus YNL298W, strain CLA4, active compounds read low 1.01 | S. cerevisiae deletion strains, locus YNL307C, strain MCK1, active compounds read low 1.03 | S. cerevisiae deletion strains, locus YNL322C, strain KRE1 (second series), active compounds read low 1.01 | S. cerevisiae deletion strains, locus YNL322C, strain KRE1, active compounds read low 1.01 | S. cerevisiae deletion strains, locus YNR049C, strain mso1, active compounds read low 1 | S. cerevisiae deletion strains, locus YNR052C, strain pop2, active compounds read low 1.02 | S. cerevisiae deletion strains, locus YOL006C, strain TOP1, active compounds read low 1.06 | S. cerevisiae deletion strains, locus YOL012C, strain htz1 1.14 | S. cerevisiae deletion strains, locus YOL147C, strain pex11, active compounds read low 1 | S. cerevisiae deletion strains, locus YOR001W, strain rrp6, active compounds read low 0.983 | S. cerevisiae deletion strains, locus YOR061W, strain CKA2, active compounds read low 1.01 | S. cerevisiae deletion strains, locus YOR069W, strain VPS5, active compounds read low 1.01 | S. cerevisiae deletion strains, locus YOR070C, strain gyp1, active compounds read low 1 | S. cerevisiae deletion strains, locus YOR080W, strain dia2, active compounds read low 1 | S. cerevisiae deletion strains, locus YOR083W, strain WHI5, active compounds read low 1.01 | S. cerevisiae deletion strains, locus YOR106W, strain vam3, active compounds read low 1 | S. cerevisiae deletion strains, locus YOR136W, strain idh2, active compounds read low 1.01 | S. cerevisiae deletion strains, locus YOR144C, strain elg1, active compounds read low 1 | S. cerevisiae deletion strains, locus YOR184W, strain ser1, active compounds read low 1.05 | S. cerevisiae deletion strains, locus YOR231W, strain MKK1, active compounds read low 1.03 | S. cerevisiae deletion strains, locus YOR265W, strain rbl2, active compounds read low 0.996 | S. cerevisiae deletion strains, locus YOR270C, strain vph1, active compounds read low 0.905 | S. cerevisiae deletion strains, locus YOR290C, strain snf2, active compounds read low 1.03 | S. cerevisiae deletion strains, locus YOR316C, strain cot1, active compounds read low 1 | S. cerevisiae deletion strains, locus YPL051W, strain arl3, active compounds read low 1 | S. cerevisiae deletion strains, locus YPL055C, strain LGE1, active compounds read low 1.01 | S. cerevisiae deletion strains, locus YPL078C, strain atp4, active compounds read low 1.01 | S. cerevisiae deletion strains, locus YPL106C, strain sse1, active compounds read low 1.03 | S. cerevisiae deletion strains, locus YPL240C, strain hsp82, active compounds read low 1.02 | S. cerevisiae deletion strains, locus YPL241C, strain CIN2, active compounds read low 1.01 | S. cerevisiae deletion strains, locus YPL256C, strain CLN2, active compounds read low 1.04 | S. cerevisiae deletion strains, locus YPR119W, strain clb2, active compounds read low 1.01 | S. cerevisiae deletion strains, locus YPR141C, strain kar3, active compounds read low 1 | S. cerevisiae deletion strains, locus YPR163C, strain tif3, active compounds read low 1 | S. cerevisiae deletion strains, locus YPR167C, strain met16, active compounds read low 1.01 | S. cerevisiae deletion strains, strain wtn01, active compounds read low 0.998 | S. cerevisiae strains, strain wild type, active compounds read low 1.02
